Assay results reported in the supplement of paper PMC10849652.
Targets with a hit are over-represented here; the source holds about 7,900 in all. About 0.6% of all pairs of compound and target were hits. Values without a mark were called inactive.

Experiments:
Test in all cases: log2 fold change, soluble protein after heating vs DMSO (PISA); higher = thermal stabilisation; K562 cells, 10 uM, 30 min; active = over 0.2 and 3.5 SD of the protein, either way, in both replicates (recomputed)
[1] = compound: C1COCCN1CCN2C3=CC=CC=C3N=C2NC(=O)C4=CC(=CC=C4)[N+](=O)[O-] [IRAK-1-4 Inhibitor I]
How it was run: (§1)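 K562 cells at 2×10^6 cells/mL were given 10 μM compound for 30 min. Aliquots then went through 3 min of heating across 48°C-58°C, were pooled, and were extracted in PBS with 0.5% NP-40 at 4°C, and the supernatant after 21,000xg for 90 min was quantified by TMTpro 16plex LC-MS/MS with channel sums equalised. Thermal stability relative to control samples, from duplicates, is given as log2 fold change.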

[2] = compound: C=CC(=O)N1CCC[C@@H](n2nc(-c3ccc(Oc4ccccc4)cc3)c3c(N)ncnc32)C1 [ibrutinib]
How it was run: as §1

[3] = compound: CC(=O)c1cnc2ccc(-c3cc(Cl)c(O)c(Cl)c3)nc2c1N[C@H]1CC[C@H](CN(C)C)CC1
How it was run: as §1

[4] = compound: CC(C)(C)Cn1c(N)nc2ccc(-c3[nH]c(C(C)(C)C)nc3-c3ccc(F)cc3)nc21 [ralimetinib]
How it was run: as §1

[5] = compound: CC(C)(O)CC(=O)NCCn1ccc2ncnc(Nc3ccc(Oc4cccc(C(F)(F)F)c4)c(Cl)c3)c21
How it was run: as §1

[6] = compound: CC(C)C1=C2N=C(C=C(N2N=C1)NCC3=CC=CC=C3)NCCCCCCN
How it was run: as §1

[7] = compound: CC(C)C[C@@H](C=O)NC(=O)[C@H](CC(C)C)NC(=O)[C@H](CC(C)C)NC(=O)OCc1ccccc1
How it was run: as §1

[8] = compound: CC(C)N(C[C@H]1O[C@@H](n2cnc3c(N)ncnc32)[C@H](O)[C@@H]1O)[C@H]1C[C@@H](CCc2nc3cc(C(C)(C)C)ccc3[nH]2)C1 [pinometostat]
How it was run: as §1

[9] = compound: CC1=C(C2=C(C=C1)C(=O)C3=CC=CC=C3N2CCCN)C
How it was run: as §1

[10] = compound: CC1=C(C=C(C=C1)NC(=O)C2=CC(=CC=C2)C(C)(C)C#N)NC3=CC4=C(C=C3)N=CN(C4=O)C
How it was run: as §1

[11] = compound: CC1=C(C=C(C=C1)NC(=O)C2=CC(=CC=C2)N(C)C)NC(=O)C3=CC=C(C=C3)O
How it was run: as §1

[12] = compound: CC1=CC=C(C=C1)SC2=C3C=C(SC3=CN=C2)C(=O)N
How it was run: as §1

[13] = compound: CC1=NC(=CC=C1)C2=C(N=C(N2)C(C)(C)C)C3=CC4=NC=CN=C4C=C3
How it was run: as §1

[14] = compound: CCCCN(Cc1ccc(C(=O)NO)cc1)C(=O)Nc1ccccc1 [Nexturastat A]
How it was run: as §1

[15] = compound: CCCS(=O)(=O)Nc1ccc(F)c(C(=O)c2c[nH]c3ncc(-c4ccc(Cl)cc4)cc23)c1F [vemurafenib]
How it was run: as §1

[16] = compound: CCCS(=O)(=O)Nc1ccc(F)c(C(=O)c2c[nH]c3ncc(Cl)cc23)c1F
How it was run: as §1

[17] = compound: CCN(CC)Cc1ccc2cc(COC(=O)Nc3ccc(C(=O)NO)cc3)ccc2c1 [givinostat]
How it was run: as §1

[18] = compound: CCN(CCCOc1ccc2c(Nc3cc(CC(=O)Nc4cccc(F)c4)[nH]n3)ncnc2c1)CCOP(=O)(O)O [barasertib]
How it was run: as §1

[19] = compound: CC1=C(C(CC(=O)N1)C2=CC=C(C=C2)C(F)(F)F)C(=O)NC3=C(C=C4C(=C3)C=NN4)F
How it was run: as §1

[20] = compound: CCCc1cc(C)[nH]c(=O)c1CNC(=O)c1cc(-c2ccnc(N3CCN(C)CC3)c2)cc2c1cnn2C(C)C
How it was run: as §1

Sequence of UniProt Q9P0B6 (Q9P0B6 whole entry, looked up): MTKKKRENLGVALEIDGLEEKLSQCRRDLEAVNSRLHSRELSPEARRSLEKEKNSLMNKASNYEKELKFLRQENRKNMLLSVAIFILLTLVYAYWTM
Sequence of UniProt Q96KA5 (Q96KA5 whole entry, looked up): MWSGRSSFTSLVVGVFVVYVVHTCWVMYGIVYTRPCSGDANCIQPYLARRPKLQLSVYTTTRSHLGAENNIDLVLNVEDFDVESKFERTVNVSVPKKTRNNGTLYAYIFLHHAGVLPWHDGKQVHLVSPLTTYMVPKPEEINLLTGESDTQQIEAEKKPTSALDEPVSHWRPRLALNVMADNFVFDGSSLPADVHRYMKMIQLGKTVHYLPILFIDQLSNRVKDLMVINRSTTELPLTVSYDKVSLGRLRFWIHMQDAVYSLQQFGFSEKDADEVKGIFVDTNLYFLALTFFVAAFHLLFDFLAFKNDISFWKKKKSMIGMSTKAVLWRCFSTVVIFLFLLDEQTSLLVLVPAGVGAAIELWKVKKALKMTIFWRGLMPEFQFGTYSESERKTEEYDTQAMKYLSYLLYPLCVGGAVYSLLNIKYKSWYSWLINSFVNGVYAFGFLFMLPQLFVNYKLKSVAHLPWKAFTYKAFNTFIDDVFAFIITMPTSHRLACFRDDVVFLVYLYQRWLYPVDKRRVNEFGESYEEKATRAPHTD
Sequence of UniProt O95628 (O95628 whole entry, looked up): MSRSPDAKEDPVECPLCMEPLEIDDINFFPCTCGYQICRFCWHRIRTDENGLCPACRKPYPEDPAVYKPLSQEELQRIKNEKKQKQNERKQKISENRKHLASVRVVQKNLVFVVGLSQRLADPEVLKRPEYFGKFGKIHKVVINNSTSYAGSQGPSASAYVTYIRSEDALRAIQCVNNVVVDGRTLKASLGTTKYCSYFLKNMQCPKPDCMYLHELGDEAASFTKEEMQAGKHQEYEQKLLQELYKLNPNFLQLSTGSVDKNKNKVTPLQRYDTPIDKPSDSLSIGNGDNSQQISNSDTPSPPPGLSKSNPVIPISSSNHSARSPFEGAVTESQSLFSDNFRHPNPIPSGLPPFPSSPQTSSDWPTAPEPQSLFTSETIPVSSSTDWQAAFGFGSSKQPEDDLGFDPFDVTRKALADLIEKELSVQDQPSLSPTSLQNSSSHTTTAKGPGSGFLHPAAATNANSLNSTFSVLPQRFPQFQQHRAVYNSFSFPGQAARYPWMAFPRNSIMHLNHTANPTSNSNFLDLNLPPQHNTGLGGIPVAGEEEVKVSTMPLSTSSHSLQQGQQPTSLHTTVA
Sequence of UniProt P09497 (P09497 whole entry, looked up): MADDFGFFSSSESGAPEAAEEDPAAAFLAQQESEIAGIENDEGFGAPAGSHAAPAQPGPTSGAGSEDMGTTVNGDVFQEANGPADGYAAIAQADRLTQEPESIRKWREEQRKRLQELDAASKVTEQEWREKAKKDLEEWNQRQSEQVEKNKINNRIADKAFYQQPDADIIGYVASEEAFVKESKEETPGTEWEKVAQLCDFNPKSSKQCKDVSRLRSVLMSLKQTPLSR
Sequence of UniProt Q5BKX5 (Q5BKX5 whole entry, looked up): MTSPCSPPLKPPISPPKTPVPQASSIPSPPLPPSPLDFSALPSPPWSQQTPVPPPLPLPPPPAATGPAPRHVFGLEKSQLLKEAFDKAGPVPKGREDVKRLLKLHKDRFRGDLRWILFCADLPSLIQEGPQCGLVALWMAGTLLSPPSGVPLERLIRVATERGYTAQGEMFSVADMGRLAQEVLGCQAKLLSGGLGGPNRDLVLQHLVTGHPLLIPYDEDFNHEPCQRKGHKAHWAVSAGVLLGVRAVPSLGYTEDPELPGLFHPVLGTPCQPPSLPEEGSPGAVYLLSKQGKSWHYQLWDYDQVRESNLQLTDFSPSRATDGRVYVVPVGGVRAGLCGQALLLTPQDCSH
Sequence of UniProt Q9H9S4 (Q9H9S4 whole entry, looked up): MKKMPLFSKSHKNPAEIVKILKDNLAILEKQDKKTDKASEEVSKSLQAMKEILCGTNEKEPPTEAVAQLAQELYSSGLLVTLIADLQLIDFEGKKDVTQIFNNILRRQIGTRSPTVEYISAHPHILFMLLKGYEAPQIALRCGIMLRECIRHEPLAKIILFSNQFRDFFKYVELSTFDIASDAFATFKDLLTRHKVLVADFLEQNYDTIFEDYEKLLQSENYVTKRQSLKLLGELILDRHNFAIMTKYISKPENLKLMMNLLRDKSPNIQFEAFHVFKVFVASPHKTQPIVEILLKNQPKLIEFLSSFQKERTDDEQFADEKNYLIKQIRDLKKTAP
Sequence of UniProt Q2TAC2 (Q2TAC2 whole entry, looked up): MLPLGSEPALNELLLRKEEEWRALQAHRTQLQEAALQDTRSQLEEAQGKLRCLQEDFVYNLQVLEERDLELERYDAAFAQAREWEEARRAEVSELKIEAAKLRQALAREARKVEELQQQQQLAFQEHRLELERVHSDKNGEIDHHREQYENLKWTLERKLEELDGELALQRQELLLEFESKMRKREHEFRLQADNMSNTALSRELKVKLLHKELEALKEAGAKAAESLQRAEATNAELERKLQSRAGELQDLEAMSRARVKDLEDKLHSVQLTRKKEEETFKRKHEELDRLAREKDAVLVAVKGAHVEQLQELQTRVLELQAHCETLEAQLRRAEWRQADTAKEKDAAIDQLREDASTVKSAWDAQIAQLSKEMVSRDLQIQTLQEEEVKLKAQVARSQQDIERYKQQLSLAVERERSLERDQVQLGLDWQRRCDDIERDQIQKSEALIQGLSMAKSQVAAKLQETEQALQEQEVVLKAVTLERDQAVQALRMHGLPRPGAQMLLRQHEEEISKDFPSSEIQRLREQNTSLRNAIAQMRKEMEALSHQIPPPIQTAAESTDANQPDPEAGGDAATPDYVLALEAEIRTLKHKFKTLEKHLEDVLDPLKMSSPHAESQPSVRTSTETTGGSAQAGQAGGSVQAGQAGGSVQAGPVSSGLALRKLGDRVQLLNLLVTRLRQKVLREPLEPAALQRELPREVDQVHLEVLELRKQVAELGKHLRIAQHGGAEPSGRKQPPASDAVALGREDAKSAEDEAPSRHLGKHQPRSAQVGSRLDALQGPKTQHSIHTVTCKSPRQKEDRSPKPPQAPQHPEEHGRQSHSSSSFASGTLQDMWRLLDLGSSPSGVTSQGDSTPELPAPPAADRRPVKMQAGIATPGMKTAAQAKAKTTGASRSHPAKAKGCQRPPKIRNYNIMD

CAB39L (UniProt Q9H9S4) showed a log2 fold change [1] of 0.018, a log2 fold change [2] of 0.001 and a log2 fold change [3] of -0.126. It also gave a log2 fold change [4] of 0.057, a log2 fold change [5] of -0.152 and a log2 fold change [6] of -0.024. For the same target, the log2 fold change [7] was 0.032, the log2 fold change [8] was 0.102 and the log2 fold change [9] was -0.483. It also gave a log2 fold change [10] of -0.142, a log2 fold change [11] of -0.008 and a log2 fold change [12] of 0.004. The log2 fold change [13] was -0.043, the log2 fold change [14] was 0.003 and the log2 fold change [15] was -0.013. It also gave a log2 fold change [16] of -0.001, a log2 fold change [17] of -0.025 and a log2 fold change [18] of 0.043.
For CLTB (UniProt P09497), the log2 fold change [1] was 0.053, the log2 fold change [3] was 0.089 and the log2 fold change [4] was 0.061. It also gave a log2 fold change [5] of -0.021, a log2 fold change [6] of 0.024 and a log2 fold change [7] of -0.067. The log2 fold change [8] was -0.07, the log2 fold change [19] was 0 and the log2 fold change [9] was -0.007. The log2 fold change [10] was -0.003, the log2 fold change [11] was -0.025 and the log2 fold change [12] was -0.007. The log2 fold change [13] was 0.037, the log2 fold change [14] was -0.039 and the log2 fold change [15] was -0.009. The log2 fold change [16] was -0.012, the log2 fold change [20] was -0.036 and the log2 fold change [17] was 0.047. The log2 fold change [18] was -0.023.
For CNOT4 isoform 9 (UniProt O95628), the log2 fold change [1] was 0.09, the log2 fold change [2] was 0.089 and the log2 fold change [3] was 0.189. For the same target, the log2 fold change [4] was 0.128, the log2 fold change [6] was -0.068 and the log2 fold change [7] was 0.015. For the same target, the log2 fold change [8] was -0.028, the log2 fold change [19] was -0.024 and the log2 fold change [9] was 0.202. For the same target, the log2 fold change [11] was -0.034, the log2 fold change [12] was 0.003 and the log2 fold change [13] was 0.017. For the same target, the log2 fold change [15] was -0.059, the log2 fold change [16] was 0.006 and the log2 fold change [20] was -0.171. It also gave a log2 fold change [17] of 0.053 and a log2 fold change [18] of 0.015.
CLUH, A0A494C0R8 was tested, and the log2 fold change [1] was -0.016, the log2 fold change [3] was 0.508 (active) and the log2 fold change [4] was -0.125. The log2 fold change [5] was -0.231, the log2 fold change [6] was -0.257 and the log2 fold change [7] was 0.199. The log2 fold change [8] was -0.044, the log2 fold change [19] was -0.058 and the log2 fold change [9] was 0.046. It also gave a log2 fold change [10] of 0.008, a log2 fold change [11] of -0.077 and a log2 fold change [12] of -0.02. It also gave a log2 fold change [13] of 0.124, a log2 fold change [14] of 0.068 and a log2 fold change [15] of -0.121. It also gave a log2 fold change [16] of -0.072, a log2 fold change [20] of 0.016 and a log2 fold change [17] of 0.092. For the same target, the log2 fold change [18] was -0.043.
With CCDC57 (UniProt Q2TAC2) the log2 fold change [1] was 0.067, the log2 fold change [2] was -0.021 and the log2 fold change [4] was 0.005. For the same target, the log2 fold change [5] was -0.007, the log2 fold change [6] was 0.041 and the log2 fold change [7] was 0.05. For the same target, the log2 fold change [8] was -0.04, the log2 fold change [19] was 0.042 and the log2 fold change [9] was 0.012. For the same target, the log2 fold change [10] was 0.004, the log2 fold change [11] was 0.02 and the log2 fold change [12] was 0.032. It also gave a log2 fold change [13] of -0.01, a log2 fold change [14] of -0.049 and a log2 fold change [15] of 0. The log2 fold change [16] was 0.013, the log2 fold change [20] was -0.047 and the log2 fold change [17] was 0.027. The log2 fold change [18] was 0.015.
In the case of CCDC167 (UniProt Q9P0B6), the log2 fold change [1] is reported as -0.056, the log2 fold change [2] is reported as 0.013 and the log2 fold change [4] is reported as -0.028. For the same target, the log2 fold change [5] was 0.163, the log2 fold change [6] was -0.258 and the log2 fold change [7] was 0.061. For the same target, the log2 fold change [8] was 0.052, the log2 fold change [19] was 0.034 and the log2 fold change [9] was 0.021. It also gave a log2 fold change [10] of 0.064, a log2 fold change [11] of -0.039 and a log2 fold change [12] of -0.007. It also gave a log2 fold change [13] of -0.042, a log2 fold change [14] of 0.022 and a log2 fold change [16] of -0.034. It also gave a log2 fold change [20] of 0.022, a log2 fold change [17] of 0.048 and a log2 fold change [18] of -0.003.
With CLPTM1L (UniProt Q96KA5) the log2 fold change [1] was 0.051, the log2 fold change [3] was -0.033 and the log2 fold change [4] was -0.05. The log2 fold change [5] was -0.069, the log2 fold change [6] was -0.281 (active) and the log2 fold change [7] was 0.006. It also gave a log2 fold change [8] of 0.023, a log2 fold change [19] of 0.042 and a log2 fold change [9] of 0.033. For the same target, the log2 fold change [10] was -0.014, the log2 fold change [11] was 0.01 and the log2 fold change [12] was 0.03. It also gave a log2 fold change [13] of 0.022, a log2 fold change [14] of -0.032 and a log2 fold change [15] of 0.045. For the same target, the log2 fold change [16] was 0.016, the log2 fold change [20] was -0.015 and the log2 fold change [17] was 0.009. It also gave a log2 fold change [18] of 0.021.
C19orf54 (UniProt Q5BKX5) was tested, and the log2 fold change [1] was 0.008, the log2 fold change [3] was 0.045 and the log2 fold change [4] was 0.019. It also gave a log2 fold change [5] of -0.003, a log2 fold change [6] of -0.022 and a log2 fold change [7] of 0.08. For the same target, the log2 fold change [8] was -0.016, the log2 fold change [9] was -0.054 and the log2 fold change [10] was 0.096. The log2 fold change [11] was -0.053, the log2 fold change [12] was 0.127 and the log2 fold change [13] was -0.104. For the same target, the log2 fold change [14] was -0.025, the log2 fold change [15] was -0.118 and the log2 fold change [16] was 0.077. It also gave a log2 fold change [17] of 0.044.
